Screening data as filed in PubChem BioAssay.
FMDV inh: antivirals against foot and mouth disease virus; Potency, µM (highest dose often 57.9 µM), usual class: inhibitors; FMDV antiviral cell-based qHTS; 410,000 compounds, 1.2% hits; calls by dose curve; tested in HEK293T cells; note: read-out not given here; nearly all actives have a fitted effect of over 45% in size
HCV inh: blocks hepatitis C virus; Huh7.5.1 HCVcc-Cre infection, luciferase reporter, 44 h; Potency, µM (highest dose often 41.8 µM), hits mostly inhibitors; 340,000 compounds, 3.4% hits; active = well fitted inhibition curve with a large enough effect; inconclusive = small, poorly fitted or top-dose-only effect, or another doubt; inactive = no such curve, though single readings can be large or run the other way
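Seed cells (1,000/well) for 4 h; treat with compound and infect with HCVcc-Cre, moi about 0.5. Incubate 44 h, then detect luciferase activity.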
Lassa entry inh: inhibitors of Lassa virus binding or cell entry; Lassa virus pseudotype entry inhibition, cell reporter; Potency, µM (highest dose often 37.9 µM), usual class: inhibitors; 300,000 compounds, 1.2% hits; calls by dose curve; tested in HEK293 cells; note: nearly all actives have a fitted effect of over 50% in size
Vaccinia Venus: inhibitors of vaccinia virus (Venus reporter). Vaccinia virus Venus reporter expression, fluorescence. Potency, µM (doses to about 36.5 µM), actives largely listed as inhibitors. 330,000 compounds, 0.46% hits. AID 720580; calls by dose curve; tested in A549 cells; note: nearly all actives have a fitted effect of over 30% in size
Marburg entry inh: inhibitors of Marburg virus binding or cell entry; Marburg virus pseudotyped entry inhibition, cell reporter; Potency, µM (doses to about 37.8 µM), most hits filed as inhibitors; 300,000 compounds, 1.8% hits; AID 540276; calls by dose curve; tested in HEK293 cells
VACV mCherry inh: inhibitors of vaccinia virus infection (mCherry reporter signal); 310,000 compounds, 0.63% hits; Potency, µM (series often up to 36.5 µM), hits mostly inhibitors; Vaccinia virus mCherry reporter infection, fluorescence; calls by dose curve; tested in A549 cells; note: nearly all actives have a fitted effect of over 35% in size
A number is an active result; . = inactive; ? = inconclusive; / = not tested or not shown; ! = not active in a repeat; [ ] = remark or other dose. Most compounds without a hit are left out; they make up all but 5.3% or so of the library.

SMILES	FMDV inh	HCV inh	Lassa entry inh	Vaccinia Venus	Marburg entry inh	VACV mCherry inh
O=C(COc1ccccc1Cl)Nc1ccc(CN2CCOCC2)cc1	.	13µM	/	/	/	/
COc1ccc(N2CCN(C(=O)c3cc(-c4cccs4)nc4ccccc34)CC2)cc1	.	?	/	.	11µM	.
COc1ccc(NC(=O)O/N=C/c2c(C)nn(C(C)(C)C)c2C)cc1	?	.	/	/	/	/
CC(=O)Nc1ccccc1-c1nc(CNC(=O)c2cccc(-n3cccn3)c2)c(C)o1	?	/	/	.	/	.
COc1ccc(NS(=O)(=O)c2cc(N/C(=N\S(=O)(=O)c3ccccc3)c3ccc(F)cc3)ccc2Cl)cc1	.	?	?	?	12µM	.
CO/N=C/c1ccc(N2CCN(C(=O)c3ccc(Cl)cc3Cl)CC2)c([N+](=O)[O-])c1	12.6µM	8.91µM	?	/	?	/
CCN1CCN(Cc2ccc(NC(=O)c3ccc(C)c(NC(=O)C(=O)c4c[nH]c5ccccc45)c3)cc2C(F)(F)F)CC1	?	?	/	10µM	/	11.2µM
Cc1ccc(C(=O)CCC(=O)Nc2ccc(Cl)c(S(=O)(=O)Nc3cccc(Cl)c3)c2)cc1	.	.	?	.	.	.
O=C(c1cc(-c2ccncc2)nc2ccccc12)N1CCN(c2ccccn2)CC1	.	.	.	/	?	/
CCn1c(=O)n(CC)c2cc(N3CCCC3)c(NC(=O)c3ccc(OC)c(Br)c3)cc21	.	?	/	/	/	/
CCC(=O)c1ccc(OCc2ccc(C(=O)c3ccccc3)cc2)cc1	?	?	5µM	.	?	.
CCn1cc(C(=O)NCCc2ccc(OC)c(OC)c2)c(=O)c2cc(S(=O)(=O)N3CCCCCC3)ccc21	.	/	.	.	.	.
Cc1ccc(C(c2nnnn2Cc2cccs2)N2CCN(Cc3ccc4c(c3)OCO4)CC2)cc1 (centres undefined)	.	?	11.2µM	.	?	.
CC(=O)Nc1cccc(-c2csc(C(C)(O)c3ccc(F)c(F)c3)n2)c1 (centres undefined)	.	/	/	.	/	?
O=C(C/C=N/OCc1ccc(Cl)cc1Cl)c1ccc(Cl)cc1	.	.	.	/	.	/
CNc1nc(N)c([N+](=O)[O-])c(Nc2cccc(F)c2)n1	.	22.4µM	.	.[7.34 µM]	.	.[7.34 µM]
CCN1Cc2c(/C=C/c3ccccc3)nc3ccc(OC)cc3c2N(c2cccc(Cl)c2)C1	39.8µM	17.8µM	/	?	/	?
CCCSC1=C(C#N)[C@H](c2ccc(OC)cc2)C2=C(CC(C)(C)CC2=O)N1	/	/	/	/	.	/
CCn1c(SCC(=O)N2CCCc3ccccc32)nc2ccccc2c1=O	?	5µM	?	.	?	?
S=C(N/N=C1\CCc2ccccc21)NC1CCCCC1	.	8.9µM	.	/	?	/
CCC1=Nc2cc(C(=O)NC3CCC(C)CC3)ccc2Sc2ccc(C)cc21 (centres undefined)	.	/	?	?	?	?
COc1ccc(-c2nn(-c3ccccc3)cc2/C=N/O)cc1	14µM	.	/	/	/	/
Cc1ccc(C2CN=NC23CCc2ccccc2C3=O)cc1 (centres undefined)	.	.	.	/	.	/
COc1cc(C)c2ccccc2n1	/	/	/	.	/	.
CCCCC(CC)CO (centres undefined)	.	.	/	.	/	.
SMILES	FMDV inh	HCV inh	Lassa entry inh	Vaccinia Venus	Marburg entry inh	VACV mCherry inh
CCOC(=O)c1cnc(SCc2ccc(Cl)c(Cl)c2)nc1N1CC1	?	11µM	?	?	.	?
Cc1c(C)c2c(c(C)c1O)CCC(C)(CN1CCN(c3cc(N4CCCC4)nc(N4CCCC4)n3)CC1)O2 (centres undefined)	/	/	/	/	10µM	/
Cc1ccc(C)c(N2CCN(C(=O)c3cccn4c(=O)c5sccc5nc34)CC2)c1	?	?	?	.	12.6µM	.
CCOC(=O)c1nc(Nc2ccc(C(=O)O)cc2)c2ccccc2n1	.	.	.	.	.	/
O=C1NCN(c2ccccc2)C12CCN(CCCC(c1ccc(F)cc1)c1ccc(F)cc1)CC2	?	?	10µM	.	2.1µM	.
CCOc1ccc(OCc2ccc(C(=O)NN=Cc3ccc[nH]3)cc2)cc1	.	0.56µM	?	?	0.28µM	?
Cn1cnc([N+](=O)[O-])c1S(=O)(=O)Nc1ccccc1	22µM	?	.	.	.	.
CC(N)Cc1c[nH]c2ccc(O)cc12 (centres undefined)	.	.	.	.	?	.
COC(=O)c1ccc(CCc2cc(O)c(Br)cc2O)cc1	.	?	.	.	.	.
Cc1ccc2c(c1)cc1c(=O)n(CC(=O)N3CCCCC3)nc(C)n12	.	/	/	.	.	.
O=C(Nc1ccc(Cl)cn1)c1ccccc1[N+](=O)[O-]	.	.	.	.	.	.
COc1ccccc1CNc1ncnc2ccc(-c3cccnc3)cc12	.	/	/	.	/	.
COc1ccc(Nc2nc(N3CCCC3)c3ccccc3n2)cc1	?	10µM	?	10µM	1.6µM	8.9µM
CCC(=O)N1CCN(c2ccc(NC(=O)c3ccc([N+](=O)[O-])o3)cc2)CC1	.	?	?	?	.	?
CCCNc1nc2c(c(=O)n(C)c(=O)n2C)n1CCc1ccccc1	14µM	14µM	?	/	?	/
Cc1ccc(NC(=O)C2=C(c3ccccc3)S(=O)(=O)CCS2(=O)=O)cc1	25.1µM	11.2µM	?	?	?	?
CC(C)CNC(=S)NC1CC2CCC(C1)N2Cc1ccccc1 (centres undefined)	/	.	.	.	0.65µM	.
CCN(CC)CCSc1nnc2c3ccccc3n(CCc3ccccc3)c2n1	.	10µM	/	?	/	?
COc1ccc(/C(C)=N/Nc2nc3ccccc3nc2C)cc1	.	13µM	?	.	?	?
COc1ccc(-c2cn3nc(N4CCC(C(=O)Nc5cccc(OC)c5)CC4)sc3n2)cc1	.	/	.	.	/	.
COc1cc(S(=O)(=O)N2CCOCC2)ccc1NC(=O)COC(=O)CC12CC3CC(CC(C3)C1)C2	.	?	16.4µM	/	.	/
CC(=O)Nc1ccc(NC(=O)CCS(=O)(=O)c2ccc3c(c2)CC(=O)N3C)cc1	.	/	.	.	/	.
CC(=O)NC(CC(C)C)C(=O)NC(Cc1ccccc1)C(=O)CCl (centres undefined)	28.2µM	?	.	.	?	.
CCN1/C(=C/C=C/c2sc3ccccc3[n+]2CC)Sc2ccccc21	14µM	1.6µM	/	.	/	.
Cc1ccccc1CN1N=C(/C=C/c2ccccc2)CCC1=O	?	.	7.94µM	.	.	.
O=C1CCCC1C(=O)Nc1ccc2ccccc2c1 (centres undefined)	.	.	/	.	/	.
O=C(C(Br)=Cc1ccccc1)c1ccccc1	25.1µM	?	?	?	5.01µM	?
CCc1nc2ccc(C(=O)NCCCN(C)C)cn2c1N(CC)CCOC	.	/	/	.	/	.
